According to PubChem BioAssay:
Active and inactive are the calls of the source.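 Rule for the calls: active = growth inhibition above 50% at the single 2 µM test dose, taken to imply half-maximal potency below 2 µM; inactive = the rest.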

Assay: antimalarial activity against Dd2 strain (AID 2302);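 note: 0% = DMSO untreated growth and 100% = chloroquine plus artemisinin killed control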
Details: P. falciparum Dd2 in RBCs, LDH growth readout, 72 h; at 2 µM; stronger effect = higher value

Structure (SMILES)	growth inhibition
COc1cccc2c1CCN(CCN1CCC(NC(=O)c3ccc(-c4cccc(Cl)c4Cl)cc3)CC1)C2	38% (inactive)
C=CCC1OC(=O)c2cc(OC)cc(OC)c21 (stereo not given)	100% (active)
COCC(=O)Nc1nc2ccccc2[nH]1	1% (inactive)
COc1ccc(NC(=O)C2c3ccccc3C(=O)N(C3CCCC3)C2c2cccs2)cc1 (stereo not given)	75% (active)
CN1C[C@@H](c2ccccc2)c2cc(O)c(CN3CCCCC3)cc2C[C@H]1Cc1ccccc1	99% (active)
CO/C(=C\C=C\c1cc2cc(Cl)c(Cl)cc2[nH]1)C(=O)NC1CCN(CCNc2ccccc2)CC1	98% (active)
CC(C)(CC1CCCCC1)NC(=O)[C@H](CC1CCCCC1)Nc1ccc(C#N)c2ccccc12	52% (active)
CC[C@H](NC(=O)c1ccc(NC(=O)OC(C)(C)C)cc1)C(=O)N[C@@H](CO)C(=O)NCCCCc1ccccc1	94% (active)
COc1ccccc1CNC(=O)c1ccc(N2CCN(c3ccncc3)CC2)cn1	17% (inactive)
CCCCCCCCCc1c(C)[nH]c2ccccc2c1=O	96% (active)
NC(N)=NN=Cc1ccc2c(c1)Cc1ccccc1-2	81% (active)
CC(C)(C)c1ccc(C(=O)NC2CCC(CCN3CCc4ccc(S(C)(=O)=O)cc4CC3)CC2)cc1C(F)(F)F (stereo not given)	11% (inactive)
O=C(Nc1ccc2c(c1)OCO2)c1cc(-c2cccnc2)cnc1NCc1ccc2c(c1)OCO2	1% (inactive)
COc1ccc(Nc2ccnc3cc(-c4ccccn4)ccc23)cc1OC	26% (inactive)
CC(C)Cn1c(Sc2ccc(C#N)c([N+](=O)[O-])c2)nnc1-c1cccs1	32% (inactive)
